{
  "source": "PubChem BioAssay (NCI)",
  "note": "About 83,000 compounds went through this panel and 20% of them were active in at least one assay; those are over-represented in the sample as a whole.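 The endpoint reported here, percent growth, reads 100 for growth as untreated, 0 for no net growth and -100 for all cells dead.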 Activity calls are given as the source filed them. Rule for the calls: active = growth percent below 10; inactive = the rest.",
  "data": [
    {"system": "HL-60(TB) leukemia", "test": "NCI-60 one-dose screen, 48 h (100 = growth as untreated, 0 = no growth, -100 = all killed)", "conditions": "10 µM unless noted", "values": [
      {"smiles": "Cc1ccc(-c2cnc3sc(C(=O)NCCc4ccccc4)c(C)n23)cc1", "growth": "97.9% (inactive)"},
      {"smiles": "COc1cc2c3c(n([C@H]4CCOC4)c(=O)c2cc1OC)-c1cc2c(cc1C3=O)OCO2", "growth": "25% (inactive)"},
      {"smiles": "COc1cc(-c2nc3cc(Cl)c(Cl)cc3[nH]2)ccc1OCC(=O)N=Nc1c(O)[nH]c2ccccc12", "growth": "-51.5% (active)"},
      {"smiles": "C#CCNc1nc(NCCNC(=O)CCl)nc(N(C)CCCCc2ccccc2)n1", "growth": "107% (inactive)"},
      {"smiles": "c1ccc(CO[C@H]2CO[C@H]3[C@@H]2OC[C@@H]3Oc2ccc(Nc3ncnc4ccsc34)cc2)cc1", "growth": "75.7% (inactive)"},
      {"smiles": "O=C(CNC(=O)OCc1ccccc1)NCC(=O)Oc1ccc([N+](=O)[O-])cc1", "growth": "141% (inactive)"},
      {"smiles": "O=S(=O)(NCCNc1nccc(-c2c(-c3ccc(F)c(O)c3)nc3sccn23)n1)c1ccccc1", "growth": "71% (inactive)"},
      {"smiles": "COc1ccc(-c2cc(-c3ccccc3)nc(SCCCC(=O)NO)n2)cc1OC", "growth": "-12.2% (active)"},
      {"smiles": "CC1=CC2C(C(O)CC3(C)C2CC(C)C32OCOC23COCO3)C2(C)C/C(=C/O)C(=O)C=C12", "note": "(stereo not given)", "growth": "-12.3% (active)"},
      {"smiles": "NCCCN1CCCC1=O", "growth": "90.1% (inactive)"},
      {"smiles": "COc1ccc2c(c1)OC1=C(C(=O)OC1)C2c1cc(OC)c(OC)c(OC)c1", "note": "(stereo not given)", "growth": "5.99% (active)"},
      {"smiles": "O=C1C=CC(=O)N1c1ccc2c(c1)Cc1cc(F)ccc1-2", "growth": "63% (inactive)"},
      {"smiles": "CC1(C)N=C(N)N=C(N)N1c1ccc(Cl)cc1", "growth": "51.6% (inactive)"},
      {"smiles": "Cc1c(Cl)cccc1NS(=O)(=O)c1ccccc1", "growth": "113% (inactive)"},
      {"smiles": "N#CC1=C(N)Oc2c(ccc3ccccc23)C1c1cc2ccccc2n2nnnc12", "note": "(stereo not given)", "growth": "-32.7% (active)"},
      {"smiles": "COC(=O)[C@]12CC[C@@H](C)[C@H](C)[C@@H]1C1=CC[C@@H]3[C@@]4(C)C=C(O)C(=O)C(C)=C4CC[C@@]3(C)[C@]1(C)CC2", "growth": "4.09% (active)"},
      {"smiles": "Cc1nc(-c2ccc(Cl)cc2)ccc1NC(=O)Nc1cccc(C(F)(F)F)c1", "growth": "79.7% (inactive)"},
      {"smiles": "COc1cc(CN2CCO[C@H](COc3cccc(F)c3)C2)ccc1Cl", "growth": "26.3% (inactive)"},
      {"smiles": "COc1ccc(/C=C2\\COc3ccc(O)c(O)c3C2=O)cc1OC", "growth": "-28.7% (active)"},
      {"smiles": "CCCC(F)C(=O)O", "note": "(stereo not given)", "growth": "97.3% (inactive)"},
      {"smiles": "Cc1nc2ccc(Cl)cn2c1-c1nnc(SCc2ccc([N+](=O)[O-])cc2)o1", "growth": "109% (inactive)"},
      {"smiles": "Cc1ccc2c(/C=C/C(=O)c3cc(CN4CCOCC4)c(O)c4nc(C)ccc34)cc(CN3CCOCC3)c(O)c2n1", "growth": "-25.2% (active)"},
      {"smiles": "Cc1ccc(S(=O)(=O)n2cc(C(=O)C(=O)Nc3ccncc3)c3ccccc32)cc1", "growth": "16.1% (inactive)"},
      {"smiles": "NNc1nc(-c2cccnc2)nc2c1sc(=S)n2-c1ccccc1", "growth": "77.1% (inactive)"},
      {"smiles": "CCOC(=O)C(C)(c1ccccc1)c1ccccc1", "growth": "104% (inactive)"},
      {"smiles": "Cc1nc2ccc(C(=O)NCc3cc(C(=O)O)c(C)o3)cc2nc1C", "growth": "103% (inactive)"},
      {"smiles": "CC(=O)CSc1ncnc2nc[nH]c12", "growth": "103% (inactive)"},
      {"smiles": "Oc1ccc(Nc2ccccc2)cc1", "growth": "66.5% (inactive)"},
      {"smiles": "Cn1c(=O)c2c(nc(N/N=C/c3ccccc3Cl)n2C)n(C)c1=O", "growth": "91.6% (inactive)"},
      {"smiles": "CCCCn1c(=O)[nH]c(N)c(C(c2ccc(F)cc2)c2c(N)[nH]c(=O)n(CCCC)c2=O)c1=O", "growth": "78.7% (inactive)"},
      {"smiles": "O=C(O)c1cccc(CN2CCN(c3cc4c(cc3F)c(=O)c(C(=O)O)cn4C3CC3)CC2)c1O", "growth": "99.4% (inactive)"},
      {"smiles": "CN1CCN(Cc2ccc(NC(=O)c3cncc(C#Cc4cnc(N)c5ncccc45)c3)cc2Cl)CC1", "growth": "21.5% (inactive)"},
      {"smiles": "CCOc1cc(C2C(Cl)C(=O)N2n2cnnc2)ccc1O", "note": "(stereo not given)", "growth": "101% (inactive)"},
      {"smiles": "O=C(Nc1nc2ccc(F)cc2s1)c1cccnc1Nc1ccc(Cl)cc1Cl", "growth": "26.5% (inactive)"},
      {"smiles": "CC1=C[C@@H]2c3c(c(O)c(O)c4oc5cc(O)cc(O)c5c(=O)c34)[C@@H](c3cc(O)c(O)c4oc5cc(O)cc(O)c5c(=O)c34)[C@@H]2C(C)(C)C1", "growth": "-3.85% (active)"},
      {"smiles": "Cc1cc(NC(=O)c2ccccc2)c(Cl)cc1N", "growth": "54.7% (inactive)"},
      {"smiles": "O=C1CC[C@@H]2CCCC[C@@H]2C1", "growth": "110% (inactive)"},
      {"smiles": "O=[N+]([O-])c1ccc(N=Nc2ccc(O)cc2O)cc1", "growth": "32.5% (inactive)"},
      {"smiles": "O=c1cc(CSc2nnc(-c3ccc(F)cc3)o2)c2ccc3ccccc3c2o1", "growth": "99.9% (inactive)"},
      {"smiles": "COc1cc2oc(-c3cccc(C(=O)Nc4ccc5c(c4)OCO5)c3)cc(=O)c2c(O)c1OC", "growth": "94.3% (inactive)"}
    ]}
  ]
}
